This is an account of results in ChEMBL document CHEMBL3988442, “University of Dundee, Small-Polar-MMV Screening Library” (2021).

Molecules are shown by their SMILES. Among all 38,000 compounds or so, about 1,200 (3.2%) showed an effect of 50% or more. The median lay at about -58%. This excerpt belongs to a sample that is enriched for strong results.

For the assay, the system named is Plasmodium falciparum. Kind of assay: Calibr Malaria Delayed Death Assay SOP. Type of assay: functional, organism-based. Also on record: scale not given: in the data most compounds retested in dose-response had high values. As to conditions: concentration 4.99e-06 (unit not given; other assays of the set use mol/L).
As to `CN1CCN(C2COC3(CCN(Cc4ccsc4)CC3)C2)CC1.O=C(O)C(F)(F)F.O=C(O)C(F)(F)F` (configuration not stated), the “Percent Effect” value is on record as -16.23%. As for `CCn1cc(CNCC(c2ccc(Cl)cc2)n2cccn2)cn1` (configuration not stated), the figure is 59.81%; as for `Cc1ccc(CN2CCC3(CCCN(S(C)(=O)=O)C3)C2)o1` (configuration not stated), -70.82%. As for `Cn1ccnc1CN(Cc1cccnc1)CC1CCCO1` (configuration not stated), the figure is -29.26%; as for `CS(=O)(=O)NC[C@H]1Cn2c(-c3ccc(F)cc3)cnc2CO1`, -35.88%; as for `COCCN(C)C[C@@H]1CN(C(=O)c2ccc(O)c(C)c2)C[C@@H]1CO`, -85.42%.

`CC(O)CN1CCN(Cc2cccc(C#N)c2)CC1` (configuration not stated): the “Percent Effect” value is 12.6%.

As for `CCOCC1CCN(C(=O)Nc2ccc3c(c2)CCCN3C)C1` (configuration not stated), the “Percent Effect” value is on record as 57.13%. For the compound `CC(=O)Nc1ccc(-c2ccccc2CCN)cc1`, the “Percent Effect” value was determined as -117.7%. As for `Cc1cccc(C2(NCCCS(C)(=O)=O)CCCC2)c1`, the figure is 88.41%; as for `CN1[C@H](Cn2cncn2)C[C@@H]2CN(Cc3ccsc3)CC[C@@H]21.O=C(O)C(F)(F)F.O=C(O)C(F)(F)F`, 35.13%; as for `O=C(CCN1CCCC1c1cccc2c1OCCO2)N1CCCCC1` (configuration not stated), 72.46%. As for `O=C(COCCc1ccccc1)N1CCCC(n2cncn2)C1` (configuration not stated), the figure is -37.64%; as for `O=C(c1c(O)cnc2ccccc12)N1CCCSCC1`, -75.93%. Consider `Cc1nccn1CCCN1CCCC(c2ccccc2)C1` (configuration not stated), for which the “Percent Effect” value was 77.62%.

Consider `Cc1cc(C)c(CNC(=O)C(C)Oc2ccccc2F)c(=O)[nH]1` (configuration not stated), for which the “Percent Effect” value is listed as -101.9%. Turning to `O=C1CCCN1CCC1CCN(C2CCC3(CCNCC3)CC2)CC1`, the “Percent Effect” value is -113.8%.

For the compound `COCCCN(C)c1nc(-c2ccncc2)nc2c1CCN(C(C)=O)C2`, the “Percent Effect” value is given as -86.15%. For the compound `CNC(=O)N1CCC(NC(=O)c2cnn(C)c2)CC1`, the “Percent Effect” value is -113.2%. As to `Cc1ccc(CN2CC3(CCN(C(=O)Cc4ccc(Cl)cc4)C3)C2)o1`, the “Percent Effect” value is on record as -2.786%. Turning to `CN(C)CCCn1ccnc1C1CCCN(c2ncc(Cl)cc2F)C1` (configuration not stated), the “Percent Effect” value turned out to be 83.94%. In the case of `O=S(=O)(NCCCN1CC=CC1)c1cncc(Cl)c1`, the “Percent Effect” value was -214.3%.

For `COc1ncccc1CN1C[C@@H]2COC[C@]2(COc2ccccn2)C1.O=C(O)C(F)(F)F.O=C(O)C(F)(F)F.O=C(O)C(F)(F)F`, the “Percent Effect” value is on record as -20.51%. As to `c1cncc(-c2nc(C3CC3)ncc2-c2ccnc(N3CCCC3)n2)c1`, the “Percent Effect” value was -168.7%. `Cc1cc2nc(SCC(=O)N3CCOCC3)n(CC(C)C)c(=O)c2[nH]1`: the “Percent Effect” value is reported as -82.87%. In the case of `O=C1NCC2(CCCN(Cc3ccccc3OCCO)C2)O1` (configuration not stated), the “Percent Effect” value is given as -55.51%. As to `O=C(NC1CC1)C1CNCCN1C(=O)CCOc1ccccc1` (configuration not stated), the “Percent Effect” value was -111.6%.
